Shown are actives, neighbours in structure and some others; about 3.5% of the full set was active somewhere.
KCNK9 inh = blocks the human KCNK9 two-pore domain potassium channel. HEK293 KCNK9, FluxOR thallium flux fluorescence; active compounds read low. 1.2% of 310,000 active. Q9NPC2. B-score at 10 µM;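 active = ratio B-score over 3 SD below the library mean, with starting fluorescence within 5 SD of its mean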;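 note: negative B-score means less thallium flux so channel inhibition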
Target sequence (Q9NPC2 whole entry, looked up, the tested form may be a part): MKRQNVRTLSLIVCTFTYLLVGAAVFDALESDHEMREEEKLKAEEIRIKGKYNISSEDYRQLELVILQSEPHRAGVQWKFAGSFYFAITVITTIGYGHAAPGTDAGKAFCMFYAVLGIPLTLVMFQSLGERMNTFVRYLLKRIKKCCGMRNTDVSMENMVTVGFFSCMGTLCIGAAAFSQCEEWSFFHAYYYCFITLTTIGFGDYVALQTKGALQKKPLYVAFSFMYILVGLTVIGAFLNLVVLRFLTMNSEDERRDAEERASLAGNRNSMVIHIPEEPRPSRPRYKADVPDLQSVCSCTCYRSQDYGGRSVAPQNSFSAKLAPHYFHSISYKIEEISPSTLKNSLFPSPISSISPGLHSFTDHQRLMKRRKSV
ANO1 activ = activators or potentiators of mouse TMEM16A chloride channel | Q8BHY3 | HEK293 TMEM16A/YFP-H148Q/I152L, iodide quench fluorescence; active compounds read low | 0.3% of 340,000 active | B-score at 10 µM;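 active = fluorescence-ratio B-score plate-corrected deviation score at least 3 library SD below zero, with starting fluorescence score within 5 deviations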;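 note: channel opened by trigger with iodide after compound preincubation; score built on the fluorescence ratio of max minus min over baseline; more negative score means more quench and so TMEM16A activation or potentiation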
KCNK3 block = human KCNK3 channel inhibition, primary screen; CHO-KCNK3 thallium flux, FluxOR fluorescence; active compounds read low; B-score at 10 µM; 0.84% of 340,000 active; AID 602410;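 active = B-score under library mean minus 4 SD, starting fluorescence ratio at most library mean plus 5 SD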;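 note: more negative B-score means stronger inhibition of thallium flux through KCNK3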
Kir21 block = inhibitors of mouse Kir2.1 inward-rectifier potassium channel; P35561; HEK293-Kir2.1, FluxOR thallium flux fluorescence; active compounds read low; B-score at 10 µM; 0.85% of 310,000 active; AID 1672;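 active = fluorescence ratio B-score at or below minus 3 SD of library scores, with starting-brightness B-score within 2 SD, cut at about -4.2 in these data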;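 note: channel flux triggered by added potassium and thallium sulfate stimulus; B-score of peak minus minimum fluorescence over baseline after thallium stimulus; more negative B-score means stronger Kir2.1 block with less thallium influx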
TMEM16A inh = inhibitors of mouse TMEM16A calcium-activated chloride channel; Q8BHY3; HEK293 TMEM16A/YFP iodide influx fluorescence, ionomycin; 1.2% of 310,000 active; normalized B-score (activity score, 25-100; higher = stronger inhibition) at 10 µM;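 active = ratio plate-corrected score three or more library SD toward inhibition, starting fluorescence score within five deviations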;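 note: score derived from kinetic fluorescence span divided by baseline fluorescence per well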
TMEM16A reconf = reconfirmed blocker of mouse TMEM16A calcium-activated chloride channel. shares compounds with TMEM16A inh. HEK293 TMEM16A/YFP-H148Q, iodide quench fluorescence; ionomycin added to raise cell calcium. inhibition, % at 10 µM. 39% of 2,300 active;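 active = mean duplicate percent inhibition, scaled so buffer wells are 0 and the reference blocker 100, over three buffer SD above buffer mean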
TMEM16A Ca cntr = alters calcium mobilization in TMEM16A HEK293 cells, counter-screen; shares compounds with TMEM16A inh; AID 652231; calcium response (% of ionomycin), % at 10 µM; TMEM16A/YFP HEK293, Fluo4 calcium mobilization; 2% of 2,300 active;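 active = duplicate-averaged calcium signal over 20% of the ionomycin maximum, relative to buffer baseline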;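 note: each well's signal is peak minus trough fluorescence divided by its pre-addition baseline; 0% = buffer wells and 100% = ionomycin wells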
Parental YFP cnt = counter-screen for TMEM16A inhibitors: effect in parental YFP-HEK293 cells. iodide YFP quench, ionomycin. YFP ratio F(max-min)/F0 at 10 µM. shares compounds with TMEM16A inh. AID 652233. 2,300 tested, under 10 active;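 active = yellow fluorescent protein signal ratio exceeding the buffer control mean by over 5 SD of those controls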;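 note: ratio is mean of duplicate wells from kinetic YFP trace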
ClC-1 rat inh = rat ClC-1 inhibition, TMEM16A specificity screen. 2,300 tested, under 10 active. CHO ClC-1-YFP, iodide influx fluorescence quench; iodide control reads 0, buffer control 100. shares compounds with TMEM16A inh. ratio percent, % at 10 µM. AID 652236;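 active = duplicate-mean ratio percent above the mean of iodide-only control wells, which defines zero, plus 5 of their SD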;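 note: higher percent means stronger block of ClC-1 iodide influx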
An asterisk follows results filed as active; i = inactive; x = not tested or not shown; ! = not active in a repeat.

SMILES	KCNK9 inh	ANO1 activ	KCNK3 block	Kir21 block	TMEM16A inh	TMEM16A reconf	TMEM16A Ca cntr	Parental YFP cnt	ClC-1 rat inh
Cc1ccccc1Nc1c(-c2cccnc2)nc2ccccn12	i	i	i	1	i	x	x	x	x
CCOc1ccc(C(C)NC(=S)NC2CCCCC2)cc1OCC (stereo not drawn)	i	i	i	0.31	i	x	x	x	x
CCCCOc1ccc(Cl)cc1CSc1nnc(CC)n1N	i	i	i	-2.7	25*	i	i	-0.96	11
COc1cc(C)c(C(=O)Oc2cc(C)c(C(=O)O)c(O)c2)c(O)c1	i	i	i	2.8	100*	18%*	i	-0.94	-8
COc1ccc(CN(C)C(=O)c2cccc(Oc3ccccc3)c2)c(OC)c1OC	i	i	i	-4.9*	25*	32%*	i	-1.2	-13
CN1c2ccccc2C(O)=C(C(=S)Nc2ccc(F)c(Cl)c2)S1(=O)=O	i	i	i	0.28	100*	62%*	i	-1.1	-30
CCOc1ccc(OCc2ccc(C(=O)N3CCCCC3)o2)cc1	i	i	i	-0.13	i	x	x	x	x
COc1cccc(/C=C/C(=O)OCC(=O)Nc2ccc(Cl)cn2)c1	i	i	i	0.6	i	x	x	x	x
Nc1nc(-c2ccccn2)nc(N)c1Cc1ccc(Cl)cc1Cl	i	i	i	0.41	i	x	x	x	x
CC(=O)c1ccc(OCCCC(=O)N2CCN(S(=O)(=O)c3ccc(C(C)C)cc3)CC2)cc1	i	i	i	1.2	25*	i	i	-1	-12
Cc1cc(N2CCN(c3ccccc3)CC2)nc(N)n1	i	i	i	-0.02	i	x	x	x	x
Cc1ccc(NC(=O)/C(C#N)=C/c2ccc(C)s2)c(C)c1	i	i	i	-0.13	i	i	i	-1.1	10
CCOc1cc(N2CCOCC2)c(OCC)cc1NC(=O)CN1CCCC1	i	i	i	2.7	i	x	x	x	x
COc1ccc(S(=O)(=O)Nc2ccccc2C(F)(F)F)cc1	i	i	i	-0.75	100*	i	i	-1.2	-9
COc1ccc(NC(=O)NC23CC4(C)CC(C)(CC(C)(C4)C2)C3)cc1OC	i	i	i	0.26	25*	i	i	-1.3	3
C/C(CC(=O)Nc1cc(C)ccn1)=N\NC(=O)c1cccc(C)c1O	i	i	i	0.6	i	x	x	x	x
O=C(C[n+]1ccccc1)N/N=C/c1ccc(Cl)c(Cl)c1	i	i	i	0	i	x	x	x	x
CCN(CC)S(=O)(=O)c1ccc2oc(SCC3CN=C(c4ccc(OC)cc4)S3)nc2c1 (stereo not drawn)	i	i	i	1.3	100*	16%*	i	-0.93	-4
Oc1ccc2nnc3c(Br)cnn3c2c1	i	i	i	-16	i	i	i	-0.94	-6
CC(NC(=S)Nc1ccc(S(=O)(=O)N2CCOCC2)cc1)C1CC2CCC1C2 (stereo not drawn)	i	i	i	-0.13	25*	i	i	-1.4	-2
CC(NC(=O)c1ccc2c(c1)C(=O)N(Cc1cccnc1)C2=O)c1ccccc1 (stereo not drawn)	i	i	i	1.2	i	x	x	x	x
CCOC(=O)C1CCN(c2c(NCCN3CCCCC3C)c(=O)c2=O)CC1 (stereo not drawn)	i	i	i	-1.9	100*	i	i	-1.3	-10
CSc1cccc(NC(=O)/C=C/c2ccc(Cl)cc2)c1	i	i	i	-1.8	100*	62%*	i	-1	-8
O=[N+]([O-])c1cc(Cl)cc(/C=N/NC(=S)Nc2ccc(S(=O)(=O)N3CCOCC3)cc2)c1O	i	i	i	0	25*	70%*	i	-0.73	4
